Structures are written as SMILES. Out of some 6,200 compounds screened, about 2,900 (47%) were called active. Rule as the data show it: active = inhibition above about 50%; inactive = the rest. So high a share suggests a set chosen from earlier hits. This is one part of the list.

The assay can be described thus: Mycobacterium tuberculosis growth inhibition, primary screen (AID 1259343). To be noted: inhibition: at 10 µM, active compounds read high; outcome: 10 uM.
Take `CN1CCN(C(=O)c2cc(COc3cncc(Cl)c3)on2)CC1c1ccccc1` (configuration not stated): the inhibition (usually the relative decrease from the control value, in per cent) was 88% (active).

Take `CCCS(=O)(=O)N1CC=C(c2c[nH]c3cc(F)ccc23)CC1`: the inhibition was 88.2% (active). For the compound `C=CCc1c(C)nc2c(-c3ccccc3)cnn2c1NCCOC`, the inhibition was 17.5% (inactive). For `COc1ccc(-n2ccnc(SCc3ccc(F)cc3)c2=O)cc1`, the inhibition was 76.6% (active). The same measure for `FC(F)(F)c1ccc(-c2cnnc(N3CCC(c4ccncc4)CC3)n2)cc1`: 37.4% (inactive). In the case of `Cc1nnsc1C(=O)N1CCCC(C(=O)Nc2cccc(-c3ccc(F)cc3)c2)C1` (configuration not stated), the inhibition was 17.2% (inactive). Consider `Cc1cc(C)n(CC(O)COc2ccc3c(c2)CCC3)n1` (configuration not stated), for which the inhibition is 70.7% (active). The same measure for `O=C(COn1nnc2ccc(C(F)(F)F)cc21)NC12CC3CC(CC(C3)C1)C2`: 21.7% (inactive). The same measure for `Cc1noc(C)c1CN1CCN2C(C(=O)Nc3ccc(-n4cccc4)cc3)=COC2=NC1=O`: 90.5% (active); for `Fc1ccc(N=c2scc(-c3ccc(OC(F)F)cc3)n2C2CC2)cc1`: 53.9% (active). For `Cc1cn(Cc2csc(C(C)C)n2)cc1C#N`, the inhibition was 1.23% (inactive). For the compound `CCOC(=O)c1nn(-c2ccc(C)cc2)c(=O)cc1NC(=O)C1CCCC1`, the inhibition is -7.9% (inactive). For `COc1ccc(OCCCCOc2ccccc2F)cc1`, the inhibition is 57.2% (active).

For `Cc1cnc(C)c(N2CCN(Cc3cc(C#CCO)cs3)CC2)n1`, the inhibition was 39% (inactive). With `CCS(=O)(=O)c1ccc(-c2cccc(NS(=O)(=O)c3ccc(C)cc3C)c2)nn1`, the inhibition was 99.5% (active). For `Cc1ccc2nc(-c3ccccn3)c(NC(C)(C)CC(C)(C)C)n2c1`, the inhibition is 101% (active).

Consider `CN1N=C(CC(=O)Nc2ccc(-n3nccc3C(F)(F)F)cc2)CC1=O`, for which the inhibition was 87.8% (active). Consider `CCOc1ccc(Oc2ccc(NC(=O)c3ccc(C)s3)cc2)cc1`, for which the inhibition was 44.9% (inactive). In the case of `OC(CCc1ccccc1)C1CCN(Cc2nc(Cc3ccccc3F)no2)CC1` (configuration not stated), the inhibition is 43.5% (inactive). As to `Cc1cc(N)c2ccccc2[n+]1CCCCCCCCCC[n+]1c(C)cc(N)c2ccccc21`, the inhibition is 72.6% (active).

Regarding `COc1ccccc1CNC(=O)C1(S(=O)(=O)c2ccc(Cl)cc2)CCCC1`, the inhibition is 2.93% (inactive). For `Cc1ccc(-c2nc(COc3ccc(C)cn3)co2)cc1`, the inhibition is 58.5% (active). On to `Nc1ccccc1Cc1ccc(O)cc1`, for which the inhibition is 30.5% (inactive).

Take `C=CCNC(=O)CSc1nnc(-c2cccs2)o1`: the inhibition was 99.4% (active).

For `O=C(NCCc1ccccc1)c1c(O)nc2sccn2c1=O`, the inhibition was 1.99% (inactive). On to `c1ccc(N2CCC(=NC3=NCCCCC3)N2)cc1`, for which the inhibition is 4.7% (inactive). Consider `Nc1ccc(S(=O)(=O)Nc2ccnn2-c2ccccc2)cc1`, for which the inhibition is 55.2% (active). As to `O=C1CC(c2ccc3c(c2)OCCO3)Oc2ccc(Br)cc21` (configuration not stated), the inhibition result was “inactive”. To `COCCCNc1nccc2[nH]c(-c3cccc(C(C)C)c3)nc12` belongs 78.4% (active); to `COC(=O)c1cnc(NC(=O)c2cc(F)cc(Br)c2)s1`, 19.9% (inactive); to `CC(Cn1cccn1)NC(=O)c1ccc(Br)o1` (configuration not stated), 22.1% (inactive).

With `CC1=CC(=NNc2ncc(Cl)cc2Cl)CC(C)(C)C1`, the inhibition is -13.2% (inactive).

Regarding `CCCCOc1ccc(NC(=O)CC2CCCC2)cn1`, the inhibition is 99.4% (active). Take `COC(=O)c1cc(-c2ccc(C)cc2)on1`: the inhibition is 88.9% (active).

With `COCC(O)CN(C)C(=O)c1ccc(Oc2cccc(Br)c2)nc1` (configuration not stated), the inhibition is 85% (active).

Turning to `O=C(/C=C/c1ccc(-c2cccc([N+](=O)[O-])c2)o1)N1CCCCC1`, the inhibition was 80.3% (active). Regarding `Cc1cccc(-c2ncc(CNCCCc3ccccc3)cn2)c1`, the inhibition was 24.1% (inactive).

Take `O=c1[nH]c(=O)n(CCC2=CCCCC2)c(O)c1C=C1C=CC=N1`: the inhibition was 89.4% (active). With `O=C(Nc1ccc(OCC(F)(F)F)cc1)c1cnccn1`, the inhibition was 25.9% (inactive). To `CC(C)c1nnc(NS(=O)(=O)c2ccc(Cl)s2)s1` belongs -36.5% (inactive); to `CCCSc1nnnn1-c1ccc(O)cc1`, 55% (active).

As to `CC(=O)NCc1ccc(-c2nc(CCc3ccccc3)sc2C)s1`, the inhibition was 28% (inactive). To `COc1ccc(C[C@H](N)C(=O)N[C@@H]2[C@@H](CO)OC(n3cnc4c(N(C)C)ncnc43)[C@@H]2O)cc1` (some centres not stated) belongs 66.6% (active). `c1ccc(-c2nc3c(ccc4ccccc43)[nH]2)cc1`: the inhibition is 89.8% (active). As to `NC(N)=NCc1ccc(Cl)cc1Cl`, the inhibition was 74.4% (active). As to `CCC(C)(C)c1ccc(Oc2ccc(N)cc2)cc1`, the inhibition was 21.9% (inactive). For the compound `Cc1ccccc1-c1cnnc(N2CCCC(COc3ccccc3F)C2)n1` (configuration not stated), the inhibition is -23.4% (inactive). In the case of `O=C(CCc1nnc(CCC2CCCCC2)o1)NCCc1cccnc1`, the inhibition was 41% (inactive). To `C(=NN1CCOCC1)c1cn(-c2ccccc2)nc1-c1cc2ccccc2o1` belongs 88.6% (active); to `O=C(Nc1ccc(Oc2ccccc2F)cc1)C1CCN(C(=O)CCc2ccccc2)CC1`, 90.6% (active); to `O=c1cc(O)c2ccccc2o1`, -50.4% (inactive).

Take `O=C(c1ccc(-c2ccccc2)cc1)C1CCCN(Cc2ccncc2)C1` (configuration not stated): the inhibition result is “inactive”. Take `Cc1noc(C)c1CCC(=O)Nc1ccc2oc3ccccc3c2c1`: the inhibition is 25.6% (inactive).

For the compound `c1ccc(CNc2nc(-c3ccccc3)nc3ccccc23)cc1`, the inhibition is -8.46% (inactive). For `FC(F)Oc1ccc(-c2csc(=Nc3cccnc3)n2CC2CCCO2)cc1` (configuration not stated), the inhibition is 38.5% (inactive). With `S=c1sc2c(Cl)ncnc2n1-c1ccccc1`, the inhibition was 60.9% (active). Turning to `C(=Cc1ccccc1)C=NNc1nn[nH]n1`, the inhibition is 86.6% (active).

On to `CCc1ccsc1CNC(=O)c1sccc1Br`, for which the inhibition is 24.1% (inactive). To `C=CCc1c(C)nc2c(-c3ccccc3)cnn2c1NCCN(C)C` belongs “inactive”; to `CCc1ccc(C(O)c2ncc(-c3cccc(C)c3)[nH]2)cc1` (configuration not stated), 56.7% (active); to `COC(=O)c1c(NC(=O)c2ccccc2Cl)sc2c1CCCC2`, 98.2% (active). Take `CC1(C(=O)NCc2cccc3ccccc23)CCN1CCCc1ccccc1` (configuration not stated): the inhibition is 32.3% (inactive). For `CCCc1cc(NC)n2nc(C)c(-c3ccccc3)c2n1`, the inhibition was 95.4% (active). For `COc1ccc(CC(=O)Nc2cc(C)nn2-c2nc(C)cc(=O)[nH]2)cc1`, the inhibition was 101% (active). On to `FC(F)(F)c1cccc(-c2nnn(Cc3ncc(-c4ccccc4)o3)n2)c1`, for which the inhibition was 58.2% (active). For the compound `NC(Cc1ccccc1)c1csc(Nc2cc(Oc3ccccc3)ncn2)n1` (configuration not stated), the inhibition entry is “inactive”. To `O=c1c(Cl)c(NCC2CCC2)cnn1-c1ccc(Cl)cc1` belongs 58% (active).

`COc1ccc(Oc2ccc(CNCc3ccc(C)s3)cn2)cc1`: the inhibition was 78.2% (active). Turning to `CC1(C)CC2CC(C)(CN2C(=O)c2cc3c(s2)CCCC3)C1` (configuration not stated), the inhibition was 47.7% (inactive). On to `CCCc1cc(=O)[nH]c(-n2nc(C)cc2NC(=O)Cc2ccccc2)n1`, for which the inhibition was 99.9% (active). As to `Cc1cccc(C(=O)NCCn2ncccc2=O)c1`, the inhibition was 97.8% (active). As to `Cc1ccc(SCCC(=O)Nc2nnc(-c3cc(C)ccc3C)o2)cc1`, the inhibition was 74.8% (active).

With `CC(NS(=O)(=O)c1ccc(Cl)cc1)C1CC2CCC1C2` (configuration not stated), the inhibition was -15.9% (inactive). For the compound `O=C(O)c1cc(Br)ccc1N=Cc1nc(-c2ccc(Cl)cc2)oc1O`, the inhibition was 50.4% (active). The same measure for `CCc1nnc(NC(=O)C2CC2)s1`: 68.7% (active). The same measure for `CC1NC(=S)N(c2ccc(C(C)C)cc2)C1=O` (configuration not stated): 95.8% (active); for `CC(=NNc1nc(C)cs1)c1ccc(Cl)cc1`: 0.03% (inactive); for `CC(C)c1nc(CNc2nccc(CCC(F)(F)F)n2)cs1`: 94.8% (active). The same measure for `C=C(C)c1cccc(C(C)(C)NC(=O)Nc2ncccn2)c1`: -1.81% (inactive); for `COc1ccccc1-c1cc(=O)c2cccc(OC)c2o1`: -0.59% (inactive); for `Cc1ccccc1-c1ncc(CN2CCCC2c2nonc2C)s1` (configuration not stated): 27.5% (inactive). As to `CC1(C)C(=O)C=C[C@@]2(C)C1C[C@@H](O)[C@]1(C)C2CC[C@@]2(C)[C@H](c3ccoc3)OC(=O)[C@H]3O[C@]321` (some centres not stated), the inhibition is 67% (active). Consider `O=C(NCCc1ccc(Cl)cc1Cl)c1cn[nH]c1`, for which the inhibition is 91.4% (active). To `CN=c1scc(-c2ccccc2)n1N=Cc1ccccc1Br` belongs 6.14% (inactive); to `FC(F)(F)C1CCCN(c2nsc3ccccc23)C1` (configuration not stated), 101% (active); to `COc1cccc(-c2cnnc(N3CCC(c4ccccc4F)C3)n2)c1` (configuration not stated), 41.2% (inactive). Regarding `COc1cccc(C(C)N(C)Cc2nc(COc3ccccc3)no2)c1` (configuration not stated), the inhibition is 71.8% (active). As for `COc1ccc(-c2c(C)nn3c(NCCc4ccccc4)cc(C)nc23)cc1OC`, the inhibition was 65.5% (active).

As to `Cc1ccc(OCCCCNC(=O)c2ccc(Br)o2)cc1`, the inhibition is 92.2% (active). On to `O=C(Nc1ccc(Oc2cccnc2)cc1)C1CCN(Cc2cc(Cl)ccc2O)CC1`, for which the inhibition was 77.8% (active). To `O=C(NCC1(c2ccccc2)CC1)c1cc(Cl)ccc1O` belongs 94.2% (active); to `Cc1ccc(C)c(COc2cccn3c(CCNC(=O)COCc4ccccc4)cnc23)c1`, 33.6% (inactive); to `COCCNc1c2c(nc3c(-c4ccccc4)c(C)nn13)CCCC2`, 25.2% (inactive). Consider `CN(CC1Cc2ccccc2O1)C(=O)Nc1nc(-c2ccccc2)ns1` (configuration not stated), for which the inhibition was 4.41% (inactive). The same measure for `Fc1ccc2c(c1)C(=NNc1nc3ccccc3s1)CCS2`: -16.9% (inactive); for `CC(C)NC(=O)c1ccc(-c2ccc([N+](=O)[O-])cc2Cl)o1`: 37.9% (inactive).

Take `COc1ccc(Oc2ccc3c(C4CC4)noc3n2)c(F)c1`: the inhibition is 61.2% (active).

As to `CCCc1cc(=O)[nH]c(-n2nc(C)cc2NC(=O)Cc2ccc(OCC)cc2)n1`, the inhibition is -19.4% (inactive).

`NCCOc1ccc(C23CC4CC(CC(C4)C2)C3)cc1`: the inhibition was -5.79% (inactive). On to `Cn1nc2c(c1NC(=O)c1ccc(Cc3ccccc3)cc1)CCC2`, for which the inhibition is 83.6% (active).

As to `O=C1CCC(C(=O)N(Cc2ccc(F)cc2)c2nc(-c3ccccc3)cs2)=NN1`, the inhibition was 64.5% (active). The same measure for `CC1Cc2cc(-c3cc(CC(=O)NCc4cccnc4)no3)ccc2O1` (configuration not stated): 37.3% (inactive).
